From article PMC4552634, “A New Set of Chemical Starting Points with Plasmodium falciparum Transmission-Blocking Potential for Antimalarial Drug Discovery” (PLoS ONE, 2015) come the findings set out here.

Among all 13,000 compounds or so, about 3,200 (25%) showed an effect of 50% or more. Some of the results follow.

One may read the % Inhibition as the change of the read-out against control, counted positive when it falls.

This assay relates to P. falciparum stage V gametocytes. Further details: BacTiter-Glo ATP luminescence viability of purified stage V gametocytes in 384-well plates, per cent inhibition versus DMSO. The following applies: 48 h, 5 µM; inhibitor.
Consider `CN(C)Cc1cccc(-c2ccc3ccnc(N)c3c2)c1` [TCMDC-136795], for which the “% Inhibition” value is given as 100.3%.
Under `CCN(CCCN1CCCCC1)c1cc(C)nc(Nc2cc(C(F)(F)F)ccc2C)n1` [TCMDC-132448] stands 19.94%.
With `O=C(c1ccc([N+](=O)[O-])o1)N1CCC(Cc2ccc(C(F)(F)F)cc2)CC1` [TCMDC-124805] the figure was 110.5%; with `N#Cc1ccc(C=Cc2nccc3c2[nH]c2ccccc23)cc1` [TCMDC-124483], -0.1389%.
With `NCC1CCCN1Cc1ccc(-c2ccc(-c3nc4ccc(F)cc4[nH]3)cc2)cc1` (centres unmarked) [TCMDC-132994] the figure was 65.53%; with `COc1ccc2nc(SC(C)C(=O)c3c[nH]c4ccccc34)[nH]c2c1` (centres unmarked) [TCMDC-125034], 61.61%.
`CCC(C)NCCC(c1ccccc1)c1ccccc1O` (centres unmarked) [TCMDC-125727]: the “% Inhibition” value is listed as 32.82%.
Under `c1cncc(-c2cc(N3CCc4ccccc4C3)nc(-c3ccncc3)n2)c1` [TCMDC-125419] stands 60.68%.
Under `CCCC(=O)NC(c1ccc(C)cc1)c1ccc2cccnc2c1O` (centres unmarked) [TCMDC-123605] stands 92.74%; under `Cc1cccn2c(=O)c3cc(C(=O)NC(C)c4ccccc4)c(=N)n(CCc4ccccc4)c3nc12` (centres unmarked) [TCMDC-124469], -59.42%; under `CC(C)[C@H](NC(=O)c1ccc(O)c(-c2ccc(Cl)c(Cl)c2)c1)C(=O)NCCN(C)C` [TCMDC-140863], 10.43%.
Under `COc1ccc2nccc([C@@H](O)CN3CCC(NCc4ccc5c(c4)nnn5C(C)C)CC3)c2c1` [TCMDC-141011] stands -16.76%.
Turning to `Cc1cc(C2CCN(CCCCNC(=O)c3ccc(NC(=O)c4ccc(Cl)cc4)cc3)CC2)c(C)cc1OCc1ccccn1` [TCMDC-138306], the “% Inhibition” value is on record as 24.78%.
With `O=C(c1cc(-c2ccco2)[nH]n1)N1CCN(S(=O)(=O)c2ccc(Cl)cc2)CC1` [TCMDC-124698] the figure was 58.01%; with `CN(C)c1ccc(Br)c(Br)c1` [TCMDC-137228], -4.164%.
With `Cc1nc(-c2cccc(C(=O)Nc3cnc4ccccc4c3)c2)no1` [TCMDC-135810] the figure was 8.288%; with `Cn1nc(-c2ccc(S(=O)(=O)N3CCC(CCN4CCC(c5c[nH]c6ccccc56)CC4)CC3)s2)cc1C(F)(F)F` [TCMDC-140168], 106.2%.
Under `CCCCCCNc1cc(C)nc2ccc(OC)cc12.Cl` [TCMDC-137623] stands -4.593%.
On to `Cc1cc(C)c(NC(=O)NC2CCN(CCCCCNC(=O)/C=C/c3ccc(Cl)c(Cl)c3)C2)c(C)c1` (centres unmarked) [TCMDC-139529], for which the “% Inhibition” value turned out to be 92.72%.
With `COc1cc2nc(N[C@@H](CO)c3ccccc3)nc(NCc3ccccc3)c2cc1OC` [TCMDC-132024] the figure was 6.921%; with `CC(C)(C)OC(=O)/C=C(\C(=O)OCc1ccc([N+](=O)[O-])cc1)c1csc(NC(c2ccccc2)(c2ccccc2)c2ccccc2)n1` [TCMDC-131971], 65.48%.
Consider `COc1ccc(CNc2nc(Nc3cccc(C#N)c3)nc(Nc3cccc(C#N)c3)n2)cc1Cl` [TCMDC-138547], for which the “% Inhibition” value is 52.56%.
Under `CC[C@H](C)CNC(=O)c1cncc(-c2ccc(CNCCCc3ccccc3)cc2)c1` [TCMDC-134246] stands -1.463%; under `CCOc1cc2ncnc(Nc3ccc(OCc4ccccc4F)c(Cl)c3)c2cc1OCC` [TCMDC-131914], 3.797%.
`CNc1ccc(CNCc2ccc(-c3ccc(-c4nc5cc(C(F)(F)F)ccc5[nH]4)s3)cc2)cc1.O=C(O)C(F)(F)F` [TCMDC-132985]: the “% Inhibition” value stood at 42.48%.
Under `CCc1ccc(-n2c(NC(=O)c3ccccc3)nc3ccc(S(=O)(=O)NC(C)C(C)C)cc32)cc1` (stereo not drawn) [TCMDC-136236] stands 39.19%.
Under `O=[N+]([O-])c1ccc2c(-c3ccccc3)c(-c3ccccc3)n(O)c2c1` [TCMDC-137050] stands 9.077%; under `CC(C)c1sc(N2CCCCC2)nc1C(=O)Nc1ccc(F)cc1C(F)(F)F` [TCMDC-134299], -21.66%; under `Fc1cccc(COc2ccc(Nc3ncnc4ccc(-c5nnc(C(F)(F)F)o5)cc34)cc2Cl)c1` [TCMDC-138162], -34.34%.
Under `O=C1Nc2cccc3c2C1(CCCCN1CC=C(c2c[nH]c4ncccc24)CC1)CCC3` (stereo not drawn) [TCMDC-140506] stands -6.886%.
For the compound `COc1ccc2nccc([C@@H](O)CN3CCC(NS(=O)(=O)c4cc(Br)c(Br)s4)CC3)c2c1` [TCMDC-141306], the “% Inhibition” value turned out to be 29.28%.
Under `O=S(=O)(c1c(Cl)cc(Cl)cc1Cl)N1CCCCC(c2ccc(F)c(F)c2)=N1` [TCMDC-135420] stands -45.8%; under `O=S(=O)(NC1=NCCC1)c1cccc(Nc2nc(C(F)(F)F)nc3ccccc23)c1` [TCMDC-124821], -4.384%; under `CC1CN(Cc2ccc(-c3cccc(-c4nc5ccc(F)cc5[nH]4)c3)cc2)CC(C)O1` (stereo not drawn) [TCMDC-133813], -17.46%.
With `COc1ccc(-c2cccc(NC(=O)c3cccc(Cl)c3)c2)cc1CNC(C)C` [TCMDC-133340] the figure was -37.98%; with `COc1ccc(-c2nonc2NC(=O)c2ccc(C(C)(C)C)cc2)cc1OC` [TCMDC-125404], 42%.
In the case of `COc1ccc(-c2ccc(NC(=O)c3ccc(C#N)cc3)cc2)cc1CN1CCCN(C)CC1` [TCMDC-132517], the “% Inhibition” value came out at 41.17%.
Under `COc1ccc2nccc(C(=O)NC3CCC(CCN4CCc5cc(C#N)ccc5C4)CC3)c2c1` (centres unmarked) [TCMDC-139240] stands 4.839%.
Under `CN(C)CCOc1cc(NC(=O)c2ccc(-c3ccc(Cl)cc3Cl)cc2)ccc1-c1ccccc1` [TCMDC-138835] stands -44.47%; under `O=C(C1CCN(C(c2ccccc2)c2ccc(Cl)c(Cl)c2)CC1)N1CC=CC1` (centres unmarked) [TCMDC-135516], -15.6%; under `CCCCCn1c(Sc2ccc(C#N)c([N+](=O)[O-])c2)nnc1-c1cc(OC)cc(OC)c1` [TCMDC-135588], -41.27%.
With `Cc1cccc2nc(-c3ccc(-c4cccc(CN5CCN(CCN6CCOCC6)CC5)c4)s3)[nH]c12.O=C(O)C(F)(F)F` [TCMDC-133925] the figure was 7.217%; with `O=C(Nc1ccc(N2CCCN(Cc3cccc(F)c3)CC2)cc1)c1ccc(F)cc1` [TCMDC-135020], -31.48%; with `CCC[C@@H]([C@@H](CC1CCCCC1)C(=O)N[C@H](C(=O)Nc1nccs1)C(C)(C)SCCNC(=O)OCc1ccccn1)N(O)C=O` [TCMDC-137794], 19.2%.
For `C=CCOC(=O)N1CCC(CNCc2ccc(-c3cccc(-c4nc5ccccc5[nH]4)c3)cc2)C1.O=C(O)C(F)(F)F` (stereo not drawn) [TCMDC-132566], the “% Inhibition” value is given as 89.86%.
Under `CC1(C)[C@H]2CC[C@@H](CNc3nc(NCCc4cnc[nH]4)nc(Nc4ccc(Oc5ccccc5)cc4)n3)[C@@H]1C2` [TCMDC-139744] stands -37.07%; under `NC(=O)c1ccc(NCC(=O)Nc2cccc(-c3cccc(-c4nc5ccc(C(F)(F)F)cc5[nH]4)c3)c2)cc1` [TCMDC-132164], -17.45%.
